PI5P4K alpha inh: inhibitors of human PI5P4K alpha; P48426; PI5P4Kalpha enzyme, ADP-Glo luminescence, 60 min; active compounds read low; max response, %; actives 1.2% (n = 330,000); AID 652105; active = max response of -50% or lower; inconclusive = between -30% and -50%; inactive = -30% or higher; also: value at the top dose of about 77 µM; % is scaled to controls: 0 for no effect and ±100 for the full control effect
Target sequence (P48426 whole entry, looked up): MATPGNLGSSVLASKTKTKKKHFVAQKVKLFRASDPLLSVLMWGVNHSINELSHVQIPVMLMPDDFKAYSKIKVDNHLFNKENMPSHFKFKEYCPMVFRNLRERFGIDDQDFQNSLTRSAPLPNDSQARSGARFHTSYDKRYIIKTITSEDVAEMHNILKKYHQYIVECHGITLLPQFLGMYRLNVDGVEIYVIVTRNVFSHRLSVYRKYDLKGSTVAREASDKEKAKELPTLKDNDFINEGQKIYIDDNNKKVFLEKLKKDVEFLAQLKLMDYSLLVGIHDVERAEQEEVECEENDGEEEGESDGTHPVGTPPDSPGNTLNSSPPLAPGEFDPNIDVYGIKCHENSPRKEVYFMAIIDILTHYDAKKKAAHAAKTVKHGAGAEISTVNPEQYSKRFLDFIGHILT
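PI5P4Kalpha ADP-Glo assay; 5 microM ATP final; 60 min RT reaction; HEPES pH 7.4/EGTA/CHAPS, 5% DMSO; controls lacking substrate or enzyme; luminescent end-point.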
Pol iota inh: DNA polymerase iota (human) inhibition | Q9UNA4 | Pol iota fluorescent replication assay, 10 min | Potency, µM (series often up to 115 µM), for inactives: top-dose activity, negative = inhibition, actives largely listed as inhibitors | actives 1% (n = 390,000) | AID 588590; also: potency is read from the fitted curve at half-maximal effect
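Fluorescent replication assay read twice, at 0 min and 10 min after adding 50 nM (final) substrate. Enzyme (10 nM) and compounds were first incubated 15 min at room temperature; enzyme-free buffer wells were negative controls.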
POLH inh: inhibitors of human DNA polymerase eta. AID 588591. actives 1.2% (n = 390,000). Q9Y253. Potency, µM (doses to about 114 µM), for inactives: at the top dose activity change, negative = inhibition, hits mostly inhibitors. recombinant Pol eta, fluorescent DNA replication assay; also: potency is read from the fitted curve at half-maximal effect; % is scaled to controls: 0 for no effect and ±100 for the full control effect
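Pol eta at 10 nM preincubated with compounds 15 min at room temperature; reaction started with fluorescent substrate (50 nM final) and read kinetically at 0 and 10 min.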
PI4K2A block: PI4K2A (human) kinase inhibition. actives 0.13% (n = 420,000). AID 1346378. activity change, negative = inhibition, % at 76.9 µM. purified PI4K2A, ADP-Glo luminescence, 1 h; active compounds read low. Q9BTU6; in the data active = activity change below about -50%; inconclusive = mostly about -30% to -49%;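 also: -100% = wells without enzyme as full effect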
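In this quantitative HTS, ADP production by PI4K2A was quantified luminescently after 1 h at ambient temperature; 100 microM adenosine served as plate-quality control.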
POLB inh: blocks human DNA polymerase beta activity. Pol beta primer extension/strand displacement, fluorescence kinetic. Potency, µM (top dose mostly 114 µM), for inactives: at the highest dose activity change, negative = inhibition, hits mostly inhibitors. actives 1.3% (n = 340,000). AID 485314; also: potency is read from the fitted curve at half-maximal effect; % is scaled to controls: 0 for no effect and ±100 for the full control effect
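Homogeneous kinetic assay of primer extension and strand displacement by 10 nM Pol beta, preincubated 15 min at room temperature with compound before 50 nM substrate (final) was added. Read at 0 and 10 min; four-parameter Hill fit.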
Pol kappa inh: DNA polymerase kappa (human) inhibition. Q9UBT6. purified Pol kappa, fluorescent DNA synthesis assay, 10 min. Potency, µM (series often up to 107 µM), inactives show top-dose activity, negative = inhibition, hits mostly inhibitors. actives 0.53% (n = 400,000); also: potency is read from the fitted curve at half-maximal effect; % is scaled to controls: 0 for no effect and ±100 for the full control effect
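Kinetic fluorescence readout at 0 and 10 min followed reaction start with substrate at 50 nM final. Beforehand, enzyme (10 nM Pol kappa) stood 15 min with compound at room temperature; buffer-only wells were negative controls.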
ADP-Glo counter: counter-screen for PI5P4K inhibitors: ADP-Glo detection interference, no enzyme. shares compounds with PI5P4K alpha inh. ADP-Glo detection counter-screen, luciferase luminescence, no enzyme. Potency, µM (titrated, usually from 76.9 µM), for the others: at the top dose activity change, negative = inhibition, most hits filed as inhibitors. 1,100 tested, under 10 active
* marks the source's active call; other numbers are inactive results; [ ] = dose if it differs, or a comment. This is a sample that favours compounds with a hit; in the whole collection about 2.8% have one here. Unless noted, calls follow the shape of the dose curve; as a rule, active = well fitted curve in the direction sought with a large enough effect; inconclusive = small, poorly fitted or top-dose-only effect, or another doubt; inactive = no such curve, though single readings can be large; an effect the other way counts as inactive or inconclusive.

Cc1ccc(C(c2cc(Cl)c3cccnc3c2O)N2CCN(C)CC2)cc1 (stereo not drawn) was read as PI5P4K alpha inh -88.9*, Pol iota inh 92.7%, POLH inh -21.6%, PI4K2A block 1.7, POLB inh -12.8%, Pol kappa inh -5.2% and ADP-Glo counter 6.2%.
COc1ccc2[nH]c(C(=O)O)c(CCC(=O)O)c2c1 was read as PI5P4K alpha inh -23.6, Pol iota inh -6.1%, POLH inh inconclusive, PI4K2A block -0.6, POLB inh -23.8% and Pol kappa inh -22.1%.
Screening COc1ccc(/C=C\C(=O)c2c(O)ccc3c(C)cc(=O)oc23)cc1 returned PI5P4K alpha inh -3.3, Pol iota inh inconclusive, POLH inh -12.0%, PI4K2A block 15.0, POLB inh 4.5% and Pol kappa inh -2.8%.
For Cc1ccc(/C=C2/CNC/C(=C\c3ccc(C)cc3)C2=O)cc1 the results were Pol kappa inh 4.6%[60.1 µM].
Fc1cccc(Cl)c1CNc1ccc(N2CCCC2)cc1 was read as PI5P4K alpha inh -62.6*, Pol iota inh 100.5%, POLH inh -14.1%, PI4K2A block -6.7, POLB inh 11.0%, Pol kappa inh -8.6% and ADP-Glo counter -21.3%.
O=C(Nc1ccc(Cl)c([N+](=O)[O-])c1)c1ccc2c(c1)OCCO2 was read as PI5P4K alpha inh -0.8, Pol iota inh 128.9%, POLH inh -21.2%, PI4K2A block -3.4, POLB inh 15.1% and Pol kappa inh -4.2%.
`COc1ccccc1-c1ccc2ncnc(N3CCOCC3)c2c1` gave Pol kappa inh -2.0%[60.1 µM].
`CSCC[C@H](N)C(=O)N[C@@H](C)C(=O)NCC(=O)N[C@@H](CCCN=C(N)N)C(=O)N[C@@H](CO)C(=O)NCC(=O)N[C@@H](CC(=O)O)C(=O)N[C@@H](CO)C(=O)N[C@@H](CC(=O)O)C(=O)N[C@@H](CCC(=O)O)C(=O)N[C@@H](CC(=O)O)C(=O)N[C@@H](CC(C)C)C(=O)N[C@@H](CC(C)C)C(=O)N[C@@H](CCCCN)C(=O)N[C@@H](C)C(=O)N[C@H](C(=O)O)C(C)C` gave Pol kappa inh 10.9%[60.1 µM].
COC(=O)c1ccc(S(=O)(=O)N2C3CCC2CC(NC(=O)C2CC2)C3)cc1 (stereo not drawn) was read as Pol iota inh 3.6%, POLH inh 2.4%, PI4K2A block 3.2, POLB inh 13.0% and Pol kappa inh -1.0%.
`Cc1ccc(-n2c(SCC(=O)Nc3ccc4c5c(cccc35)CC4)nc(O)cc2=O)cc1` gave PI5P4K alpha inh -50.7*, Pol iota inh -28.2%, POLH inh -12.1%, PI4K2A block -1.6, POLB inh 35.5µM*, Pol kappa inh -23.8% and ADP-Glo counter -0.2%.
For COc1ccccc1CNc1nc(NCc2cccc(OC)c2OC)c2sccc2n1 the results were PI4K2A block -3.4 and ADP-Glo counter 2.8%.
`Cc1ccc(-n2c(=S)[nH]c3sc4c(c3c2=O)CCC4)cc1` gave PI5P4K alpha inh -54.6*, Pol iota inh 22.4%, POLH inh -9.4%, PI4K2A block 2.8, POLB inh 4.4%, Pol kappa inh 0.3% and ADP-Glo counter -0.1%.
`COC(=O)CCC(=O)OC1(C)C(=O)C2=CN(CC3CC3)C(c3ccc(OC)cc3)=CC2=C(Br)C1=O` (stereo not drawn) gave PI5P4K alpha inh -52.6*, Pol iota inh inconclusive, POLH inh 79.4µM*, PI4K2A block -22.9, POLB inh -2.8%, Pol kappa inh 0.7% and ADP-Glo counter -5.7%.
CCC(C)NC(=O)Cn1c(=O)n(CCCCCC(=O)NCc2ccccc2Cl)c(=O)c2sccc21 (stereo not drawn) was read as Pol iota inh -2.1%, POLH inh -2.8%, PI4K2A block 6.3, POLB inh 3.4% and Pol kappa inh -14.0%.

Compound activity as filed in PubChem BioAssay.
